This is an account of results in PubChem BioAssay.

What is called inhibition is the drop in the measured response relative to a control, in per cent.

A short description of test [1]: yeast TOR pathway RPL19A-GFP modulators, primary screen, cell-based, S. cerevisiae, multiplex flow cytometry (AID 1862; in the data active = percent of DMSO control GFP below about 86%;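 note: lower values mimic rapamycin by blocking the RPL19A rise seen in DMSO cells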). As to conditions: S. cerevisiae RPL19A-GFP strain, flow cytometry fluorescence, 3 h; at 10 µM; stronger effect = lower value. Background: Flow cytometry measures light scatter and fluorescence of single cells or particles in a stream.
The nature of test [2]: modulators of MEP2-GFP levels in yeast, primary screen, S. cerevisiae, multiplex flow cytometry (AID 1867;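 active = GFP response, as percent of the DMSO control, above the screen-wide mean plus 3 SD, about 139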;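 note: median GFP channel fluorescence of barcode-gated MEP2-GFP cells measured by flow cytometry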). As to conditions: S. cerevisiae MEP2-GFP strain, 3 h, at 10 µM, stronger effect = higher value, 100% means same as DMSO wells.
A short description of test [3]: modulators of CIT2-GFP expression in yeast, primary screen, S. cerevisiae, GFP fusion, multiplex flow cytometry (AID 1870;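 active = percent response above a set limit, the screen-wide mean plus 3 SD, cut at about 130% in these data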;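 note: barcoded CIT2-GFP strain pooled with four other GFP strains with rapamycin as positive control; median GFP fluorescence per well over plate mean of DMSO wells so 100% = DMSO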). As to conditions: 3 h, at 10 µM, stronger effect = higher value.
Test [4] is described as follows: modulators of LAP4-GFP expression in yeast, primary screen, S. cerevisiae, multiplex flow cytometry (AID 1873;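 active = GFP signal, as percent of the solvent control, above the screen mean plus 3 SD, about 149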). As to conditions: 3 h, at 10 µM, stronger effect = higher value.
A short description of test [5]: modulators of AGP1-GFP expression in yeast TOR pathway, primary screen, cell-based, multiplex flow cytometry, S. cerevisiae (AID 1887;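 active = GFP signal above the screen-wide mean plus 3 SD, that is over about 124.5% of the solvent control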;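 note: AGP1-GFP fusion strain of S. cerevisiae within a five-strain barcoded multiplex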). As to conditions: 3 h, at 10 µM, stronger effect = higher value.
Test [6] is described as follows: inhibitors of CD8+ T cell-vesicle binding, pilot screen, LFA-1/ICAM-1 modulator project, MLPCN validation set, flow cytometry (AID 2523;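 active = response below a set limit, under 55% cells CD8-positive and vesicle-bound, and CD8 cells' 90th-percentile brightness under 279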;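 for vesicle binding response: mean PE anti-B7-1 fluorescence of CD8+ cells relative to row control; 100% = QL9-loaded vesicles with DMSO vehicle in the same plate row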). The following applies: 2C mouse CD8+ T cells, at 7 µM, stronger effect = lower value; double positive events: measured here: CD8+/vesicle+ event percentage.
The target in test [7] is Integrin beta-1 (Homo sapiens) + Integrin alpha-4 (Homo sapiens) (UniProt P13612+P05556). Kind of test: inhibition of HUTS-21 binding to VLA-4, pilot screen, VLA-4 allosteric modulator project, U937 cells, HUTS-21 mAb, flow cytometry, validation set (AID 2674;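 active = inhibition above 50%, about 3 SD of the validation set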;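 note: antibody binding induced by the VLA-4 ligand LDV present at three times its Kd; 0% = LDV ligand with antibody and no compound and 100% = antibody without LDV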). As to conditions: HUTS-21 LIBS mAb binding, at 6.7 µM, stronger effect = higher value, binding induced by LDV ligand.
Chain of Integrin beta-1 (Homo sapiens) + Integrin alpha-4 (Homo sapiens) (P05556 whole entry, looked up): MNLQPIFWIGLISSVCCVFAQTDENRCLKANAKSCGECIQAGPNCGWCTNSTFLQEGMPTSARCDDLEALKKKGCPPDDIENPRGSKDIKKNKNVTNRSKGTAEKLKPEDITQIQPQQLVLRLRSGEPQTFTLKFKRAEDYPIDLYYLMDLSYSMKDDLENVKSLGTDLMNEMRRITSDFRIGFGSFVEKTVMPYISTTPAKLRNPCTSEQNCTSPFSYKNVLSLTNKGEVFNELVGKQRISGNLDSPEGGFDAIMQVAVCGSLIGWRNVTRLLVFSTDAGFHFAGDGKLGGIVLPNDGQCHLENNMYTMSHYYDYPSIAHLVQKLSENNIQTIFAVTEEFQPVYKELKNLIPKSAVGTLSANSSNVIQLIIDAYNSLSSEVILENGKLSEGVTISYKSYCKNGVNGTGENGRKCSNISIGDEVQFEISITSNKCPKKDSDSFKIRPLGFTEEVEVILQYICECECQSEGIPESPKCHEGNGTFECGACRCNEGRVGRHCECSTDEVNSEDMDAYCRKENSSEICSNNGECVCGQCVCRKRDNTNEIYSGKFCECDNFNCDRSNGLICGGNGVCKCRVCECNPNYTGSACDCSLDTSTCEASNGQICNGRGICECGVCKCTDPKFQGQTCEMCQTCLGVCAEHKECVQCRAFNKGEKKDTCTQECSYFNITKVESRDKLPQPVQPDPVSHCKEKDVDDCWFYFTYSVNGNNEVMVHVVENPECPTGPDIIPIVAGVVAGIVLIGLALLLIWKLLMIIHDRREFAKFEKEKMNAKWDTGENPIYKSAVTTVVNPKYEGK
Chain of Integrin beta-1 (Homo sapiens) + Integrin alpha-4 (Homo sapiens) (P13612 whole entry, looked up): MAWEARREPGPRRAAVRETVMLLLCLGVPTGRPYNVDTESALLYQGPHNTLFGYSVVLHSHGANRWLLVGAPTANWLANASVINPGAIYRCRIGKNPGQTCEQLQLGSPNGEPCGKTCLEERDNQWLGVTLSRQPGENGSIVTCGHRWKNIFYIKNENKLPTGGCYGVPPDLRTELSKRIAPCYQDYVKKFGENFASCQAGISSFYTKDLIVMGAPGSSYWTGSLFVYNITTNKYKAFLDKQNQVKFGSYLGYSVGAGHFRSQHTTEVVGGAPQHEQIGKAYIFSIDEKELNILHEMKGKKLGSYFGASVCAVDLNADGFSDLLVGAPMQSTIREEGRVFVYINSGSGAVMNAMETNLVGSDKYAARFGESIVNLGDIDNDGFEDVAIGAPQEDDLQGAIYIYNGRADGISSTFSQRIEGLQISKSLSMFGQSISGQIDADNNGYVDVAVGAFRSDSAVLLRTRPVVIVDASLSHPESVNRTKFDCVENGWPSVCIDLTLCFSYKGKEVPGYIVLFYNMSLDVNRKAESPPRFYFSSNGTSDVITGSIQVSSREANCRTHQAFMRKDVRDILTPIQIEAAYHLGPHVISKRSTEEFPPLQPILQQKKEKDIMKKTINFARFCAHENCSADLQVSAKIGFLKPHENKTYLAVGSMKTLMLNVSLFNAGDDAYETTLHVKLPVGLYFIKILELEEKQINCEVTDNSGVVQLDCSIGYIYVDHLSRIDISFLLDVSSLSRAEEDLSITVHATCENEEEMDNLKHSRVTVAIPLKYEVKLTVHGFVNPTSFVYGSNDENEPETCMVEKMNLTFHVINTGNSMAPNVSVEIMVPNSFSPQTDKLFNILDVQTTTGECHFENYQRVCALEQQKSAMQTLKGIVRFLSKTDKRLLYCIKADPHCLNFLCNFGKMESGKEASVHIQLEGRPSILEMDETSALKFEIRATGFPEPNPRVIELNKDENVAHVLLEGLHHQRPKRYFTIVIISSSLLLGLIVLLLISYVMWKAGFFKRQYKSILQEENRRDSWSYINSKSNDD
Test [8] can be described thus: superoxide lowering in aged yeast cells, pilot screen, validation compound set (AID 2706;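 active = superoxide response below 65% of plate, a cut near 3 SD across the whole screen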;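 note: yeast exposed to compound for one week at 30 degrees C before staining; 100% = mean of all compound wells on the same plate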). As to conditions: S. cerevisiae aging, superoxide DHE fluorescence; at 10 µM; stronger effect = lower value.
The target of test [9] is Beta-adrenergic receptor kinase 1 (Homo sapiens) (UniProt P25098). Nature of the test: GRK2 binders displacing RNA aptamer, biochemical, validation, human GRK2, bead flow cytometry (AID 488806;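 active = aptamer binding inhibition above 30%, about 3 SD of noise from non-fluorescent compounds; inactive = inhibition at or below 30%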). The following applies: bead-bound GRK2, FAM-aptamer displacement, at 10 µM, stronger effect = higher value.
Chain of Beta-adrenergic receptor kinase 1 (Homo sapiens) (P25098 whole entry, looked up): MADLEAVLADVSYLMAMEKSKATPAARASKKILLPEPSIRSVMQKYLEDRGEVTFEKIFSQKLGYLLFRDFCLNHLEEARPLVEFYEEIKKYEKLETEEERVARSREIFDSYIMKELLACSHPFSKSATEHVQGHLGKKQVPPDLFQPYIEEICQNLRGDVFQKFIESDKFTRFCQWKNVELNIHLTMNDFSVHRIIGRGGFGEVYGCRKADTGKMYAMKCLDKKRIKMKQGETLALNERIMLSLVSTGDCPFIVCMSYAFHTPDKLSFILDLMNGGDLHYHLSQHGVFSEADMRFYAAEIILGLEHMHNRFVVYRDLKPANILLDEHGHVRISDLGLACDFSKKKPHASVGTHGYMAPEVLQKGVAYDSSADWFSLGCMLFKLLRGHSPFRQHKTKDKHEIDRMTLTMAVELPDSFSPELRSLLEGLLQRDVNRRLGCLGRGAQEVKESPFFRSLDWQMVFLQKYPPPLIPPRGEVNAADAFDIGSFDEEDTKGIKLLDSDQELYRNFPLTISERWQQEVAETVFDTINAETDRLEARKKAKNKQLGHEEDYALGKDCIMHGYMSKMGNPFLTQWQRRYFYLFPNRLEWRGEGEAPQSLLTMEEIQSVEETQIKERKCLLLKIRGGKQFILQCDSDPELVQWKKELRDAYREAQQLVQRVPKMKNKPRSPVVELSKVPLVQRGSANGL
In test [10] the target is Beta-2 adrenergic receptor (Homo sapiens) (UniProt P07550). Nature of the test: beta2AR agonists driving receptor internalization, pilot screen, cell-based, FAP fluorogen, flow cytometry, validation set (AID 504459;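 active = percent response above 42, roughly 3 SD of non-fluorescent test compounds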;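 note: agonist-driven loss of surface beta2AR via internalization measured by FAP dye flow cytometry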). As to conditions: Am2.2-beta2AR cells, FAP surface receptor flow cytometry; at 10 µM; stronger effect = higher value.
Chain of Beta-2 adrenergic receptor (Homo sapiens) (P07550 whole entry, looked up): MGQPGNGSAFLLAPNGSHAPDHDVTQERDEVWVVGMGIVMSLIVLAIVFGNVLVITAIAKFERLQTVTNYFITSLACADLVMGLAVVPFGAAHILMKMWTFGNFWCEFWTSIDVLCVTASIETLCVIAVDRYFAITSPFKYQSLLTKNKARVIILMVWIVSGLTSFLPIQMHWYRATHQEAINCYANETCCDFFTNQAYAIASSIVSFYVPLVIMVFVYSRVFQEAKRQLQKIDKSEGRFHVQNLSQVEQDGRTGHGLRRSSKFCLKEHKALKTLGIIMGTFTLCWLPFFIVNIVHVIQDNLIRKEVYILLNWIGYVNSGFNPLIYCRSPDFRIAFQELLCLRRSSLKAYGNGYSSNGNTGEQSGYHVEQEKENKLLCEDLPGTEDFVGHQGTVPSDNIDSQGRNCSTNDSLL
The target in test [11] is AP-2 complex subunit beta (Homo sapiens) (UniProt P63010). Nature of the test: inhibitors of arrestin peptide binding to AP2, pilot screen, biochemical, validation set, GST-AP2 beads, flow cytometry (AID 504541;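 active = inhibition above 54%, about 3 SD of non-fluorescent compounds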;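 note: AP2 carries R879A mutation and is captured from E. coli lysate; bead-bound FITC arrestin peptide fluorescence measuring arrestin peptide binding to AP2; 0% = DMSO wells and 100% = excess unlabeled arrestin peptide control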). As to conditions: FITC arrestin peptide, at 10 µM, stronger effect = higher value, AP2 beta2 appendage fragment, R879A mutant.
Chain of AP-2 complex subunit beta (Homo sapiens) (P63010 whole entry, looked up, the tested form may be a part, one chain of several): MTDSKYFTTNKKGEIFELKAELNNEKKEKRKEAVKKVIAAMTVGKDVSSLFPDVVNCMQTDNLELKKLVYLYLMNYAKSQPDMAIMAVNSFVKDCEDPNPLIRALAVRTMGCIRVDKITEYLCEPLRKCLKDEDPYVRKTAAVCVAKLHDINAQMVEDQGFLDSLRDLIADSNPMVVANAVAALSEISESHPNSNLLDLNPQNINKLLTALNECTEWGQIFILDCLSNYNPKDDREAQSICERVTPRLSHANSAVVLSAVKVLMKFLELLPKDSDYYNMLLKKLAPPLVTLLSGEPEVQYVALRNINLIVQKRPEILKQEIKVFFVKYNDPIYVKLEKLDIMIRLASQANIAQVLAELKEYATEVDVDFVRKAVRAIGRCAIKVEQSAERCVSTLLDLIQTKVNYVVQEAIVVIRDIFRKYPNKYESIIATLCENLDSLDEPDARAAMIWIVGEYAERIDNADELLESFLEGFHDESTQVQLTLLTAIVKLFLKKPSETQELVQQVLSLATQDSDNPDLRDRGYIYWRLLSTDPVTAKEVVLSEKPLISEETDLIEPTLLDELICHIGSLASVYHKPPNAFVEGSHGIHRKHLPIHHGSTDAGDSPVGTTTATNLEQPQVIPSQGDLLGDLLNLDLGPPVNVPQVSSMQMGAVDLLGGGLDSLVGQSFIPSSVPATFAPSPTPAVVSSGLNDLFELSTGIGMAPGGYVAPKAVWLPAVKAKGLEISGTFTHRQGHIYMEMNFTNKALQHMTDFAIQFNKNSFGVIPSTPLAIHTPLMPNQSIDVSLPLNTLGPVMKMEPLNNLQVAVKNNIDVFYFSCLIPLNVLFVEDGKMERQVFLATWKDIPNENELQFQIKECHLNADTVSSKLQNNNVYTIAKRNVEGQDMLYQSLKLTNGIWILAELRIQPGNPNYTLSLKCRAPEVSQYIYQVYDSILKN
The nature of test [12]: yeast V-ATPase proton transport modulators, S. cerevisiae, pHLuorin, HTS validation (AID 504600; in the data active = response above about 15%;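 note: plate controls were DMSO for no effect and reference compound for full effect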). The following applies: S. cerevisiae pHLuorin cytosolic pH, at 10 µM, stronger effect = higher value.
The subject of test [13] is anti-desmoglein-3 scFv antibody binding to human DSG3. Nature of the test: inhibitors of anti-DSG3 scFv binding to DSG3, pilot screen, biochemical, validation compound set, bead-based, flow cytometry (AID 588368).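 Note: signal is the median channel fluorescence of bead-bound GFP antibody.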 As to conditions: Protein G beads, DSG3-Fc, scFv-GFP binding, at 10 µM, stronger effect = lower value.
Test [14] is described as follows: inhibitors of fungal efflux pumps CDR1, CDR2, MDR1, pilot screen, validation compound set, multiplex, phenotypic (AID 588506;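 active = efflux inhibition above 0.42, the validation set average plus 4 SD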;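 note: Nile Red retained in cells so higher fluorescence means more efflux inhibition; 0 = negative control wells and 1 = enniatin B 25 µM full block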). As to conditions: S. cerevisiae pump-expressing triplex, Nile Red efflux flow cytometry; at 10 µM; stronger effect = higher value; the pumps come from Candida albicans.
Test [15] has as its target ATP-binding cassette sub-family B member 6 (Homo sapiens) (UniProt Q9NP58). Kind of test: ABCB6 transporter inhibitors, pilot screen, K562-ABCB6 cells, flow cytometry, validation set (AID 588550;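 active = inhibition above the screen-wide mean plus 3 SD, about 51%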;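 note: 0% = DMSO wells and 100% = benzethonium chloride 70 µM positive control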). The following applies: K562-ABCB6 porphyrin accumulation, 1 h, at 10 µM, stronger effect = higher value.
A short description of test [16]: promoters of myeloid differentiation in arrested cells, primary screen, cell-based, GFP/MAC1 double positive, flow cytometry, validation set (AID 588685;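 active = differentiation response of at least 50%, scaled between solvent and reference control, from cells with both markers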;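 note: compound exposure lasts four days before antibody staining and flow analysis; 0% = DMSO wells and 100% = 5 µM fulvestrant positive control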). As to conditions: ER-HoxA9 marrow cells, stronger effect = higher value, normalized: vehicle 0, fulvestrant 100.

Molecules are shown by their SMILES. Results filed as inconclusive are left out. The source made the active and inactive calls.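 Rule for the calls, unless noted: active = binding below the plate cutoff, the plate median minus 3 SD, with a reading above zero; inconclusive = below the plate cutoff but reading exactly zero; inactive = the rest.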

Chain of ATP-binding cassette sub-family B member 6 (Homo sapiens) (Q9NP58 whole entry, looked up): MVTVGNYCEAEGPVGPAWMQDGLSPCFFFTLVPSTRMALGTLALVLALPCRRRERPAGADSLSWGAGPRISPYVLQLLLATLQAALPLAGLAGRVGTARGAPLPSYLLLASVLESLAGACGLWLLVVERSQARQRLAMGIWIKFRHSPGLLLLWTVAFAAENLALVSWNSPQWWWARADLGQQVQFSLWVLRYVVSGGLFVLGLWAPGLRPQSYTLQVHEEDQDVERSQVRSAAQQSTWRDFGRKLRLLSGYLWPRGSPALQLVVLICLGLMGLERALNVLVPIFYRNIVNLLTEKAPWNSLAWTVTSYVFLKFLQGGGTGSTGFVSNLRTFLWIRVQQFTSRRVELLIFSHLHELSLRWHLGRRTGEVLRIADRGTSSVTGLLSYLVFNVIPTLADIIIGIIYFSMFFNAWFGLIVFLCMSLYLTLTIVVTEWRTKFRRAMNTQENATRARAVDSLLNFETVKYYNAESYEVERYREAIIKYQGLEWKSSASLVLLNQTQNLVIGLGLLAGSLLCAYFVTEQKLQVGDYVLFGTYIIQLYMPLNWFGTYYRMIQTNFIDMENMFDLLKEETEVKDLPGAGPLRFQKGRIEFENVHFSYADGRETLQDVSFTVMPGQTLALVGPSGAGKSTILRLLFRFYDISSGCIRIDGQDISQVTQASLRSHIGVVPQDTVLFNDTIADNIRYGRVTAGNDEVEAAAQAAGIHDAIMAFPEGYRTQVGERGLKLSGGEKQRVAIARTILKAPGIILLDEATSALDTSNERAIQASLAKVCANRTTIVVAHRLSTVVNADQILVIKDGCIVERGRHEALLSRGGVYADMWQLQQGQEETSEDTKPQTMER

Take `OCC1CCN(Cc2cn(Cc3ccccc3)nc2-c2cc3ccccc3o2)CC1`: the percent of DMSO control GFP in test [1] is 106% (inactive). Besides, the results for the GFP response vs DMSO in [2] and in [4] were 97.2% (inactive) and 79.5% (inactive), respectively. Moreover, in [3], the percent response of DMSO control is 97.8% (inactive). For the same compound, the GFP response, % of DMSO in test [5] is 102% (inactive). In [6], this compound returned a double positive events of 60.9%. Besides, in test [6], the vesicle binding response was 203% (inactive). Besides, the inhibition was 18.2% (inactive) in test [7], 5.6% (inactive) in test [11] and 20% (inactive) in test [15]. In [8], the superoxide response (% of plate) is 99.1% (inactive). In addition, the aptamer binding inhibition in [9] is -3% (inactive). Further, the response is 21% (inactive) in test [10] and -6.29% (inactive) in [12]. Further, the binding (% of control) in test [13] is 98.5% (inactive). Besides, the efflux inhibition (fraction of control) in test [14] is 0.52 (active). Moreover, in test [16], the differentiation response was 10% (inactive).
As to `CC(C)C(=O)Nc1c(O)c2ccccc2[nH]c1=O`, the percent of DMSO control GFP in test [1] was 95.6% (inactive). Also, the values for the GFP response vs DMSO in test [2] and in [4] were 91.9% (inactive) and 151% (active), respectively. Also, the percent response of DMSO control in test [3] was 93.9% (inactive). In [5], the GFP response, % of DMSO was 96.6% (inactive). Also, the double positive events in test [6] came out at 62%. In test [6], the vesicle binding response was 220% (inactive). Besides, the inhibition in test [7] was 6.4% (inactive); in test [11], -0.19% (inactive); in test [15] it was 11% (inactive). Moreover, the superoxide response (% of plate) in [8] is 111% (inactive). Besides, the aptamer binding inhibition in test [9] was 0% (inactive). Moreover, the response in test [10] is 7.52% (inactive); in test [12], -4.44% (inactive). Besides, in [13], the binding (% of control) was 96.6% (inactive). In addition, the efflux inhibition (fraction of control) in test [14] was 0.15 (inactive). In addition, the differentiation response in test [16] was -4% (inactive).
Turning to `O=C(COc1ccc(F)cc1)OCCN1CCOCC1`, the percent of DMSO control GFP in test [1] was 102% (inactive). Further, the GFP response vs DMSO was 95.1% (inactive) in test [2] and 93.3% (inactive) in test [4]. Moreover, the percent response of DMSO control in [3] is 112% (inactive). Besides, the GFP response, % of DMSO in test [5] is 102% (inactive). In test [6], this compound returned a double positive events of 62.8%. The vesicle binding response in test [6] was 246% (inactive). Besides, the inhibition was -2.53% (inactive) in test [7], -0.56% (inactive) in test [11] and -1% (inactive) in test [15]. Further, the superoxide response (% of plate) in test [8] was 89.6% (inactive). Also, the aptamer binding inhibition in test [9] was 0% (inactive). For the same compound, the response in test [10] was -7.72% (inactive); in test [12], 21.8% (active). In [13], the binding (% of control) was 96.4% (inactive). In test [14], the efflux inhibition (fraction of control) is -0.1 (inactive). Besides, in test [16], the differentiation response is -6.6% (inactive).
Take `Cc1occc(=O)c1O`: the percent of DMSO control GFP in test [1] was 92.4% (inactive). For the same compound, the results for the GFP response vs DMSO in test [2] and in test [4] were 112% (inactive) and 71% (inactive), respectively. Also, in test [3], the percent response of DMSO control was 110% (inactive). Besides, in [5], the GFP response, % of DMSO is 86.1% (inactive). Besides, in [6], the double positive events was determined as 65.3%. In addition, the vesicle binding response in test [6] is 198% (inactive). Besides, the inhibition in test [7] was -5.18% (inactive); in test [11] it was -5.01% (inactive); in [15], 3% (inactive). The superoxide response (% of plate) in test [8] was 100% (inactive). Also, the aptamer binding inhibition in test [9] is 1% (inactive). In addition, the results for the response in test [10] and in test [12] were -9.02% (inactive) and -1.14% (inactive), respectively. Further, in test [13], the binding (% of control) is 98.1% (inactive). In addition, the efflux inhibition (fraction of control) in test [14] was -0.06 (inactive). Besides, in [16], the differentiation response was -4.91% (inactive).
For `Cc1nnc(SCC2=C(C(=O)O)N3C(=O)[C@@H](NC(=O)Cn4cnnn4)[C@H]3SC2)s1`, in test [1], the percent of DMSO control GFP was 100% (inactive). For the same compound, the values for the GFP response vs DMSO in test [2] and in [4] were 104% (inactive) and 114% (inactive), respectively. Further, the percent response of DMSO control in [3] is 100% (inactive). Further, the GFP response, % of DMSO in test [5] was 112% (inactive). This compound came in with a double positive events in test [6] of 61.6%. The vesicle binding response in test [6] is 282% (inactive). Also, the values for the inhibition in test [7], in test [11] and in test [15] were 15.9% (inactive), 6.15% (inactive) and 1% (inactive), respectively. Further, the superoxide response (% of plate) in [8] was 98.1% (inactive). The aptamer binding inhibition in test [9] was -1% (inactive). For the same compound, the response in test [10] is -26.4% (inactive); in test [12], -5.74% (inactive). Further, in [13], the binding (% of control) is 93.4% (inactive). Besides, in [14], the efflux inhibition (fraction of control) is -0.13 (inactive). In [16], the differentiation response is -7.94% (inactive).
